# The campaign covered roughly 53,000 sequences. About 3,700 (7%) were called active. The full list was thinned out, with actives kept by preference. Values without a mark were called inactive.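 Rule for the calls: active = gene knockdowns whose robust z-score for IL-1 alpha signal is at least 2 or at most -2, so actives lie on both sides; inactive = the rest.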
# Assay: Components of the Cytosolic LPS Sensing Pathway: Gene Identification via Genome-wide siRNA Screen;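 note: robust z of the log signal after scaling to non-targeting control siRNA wells of the plate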
# Settings: RAW264.7 macrophages, IL-1a HTRF, actives lie on both sides, screened at 100 nM (by protocol), cells primed 5 h with Pam3CSK4 first
# How it was run: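 Using IL-1a HTRF as read-out, the screen measured release from RAW264.7 cells after 48h siRNA knockdown (100 nM), 5 h Pam3CSK4 priming and 24 h cytosolic LipidA. Values were expressed relative to negative-control wells as robust z-scores.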
row,Sequence,z-score
1,GCCAAUGCUUCCAUUACCATT against Abca17,0.141
2,GGACAUCAAUUCAACAGUUTT against Lifr,-0.361
3,CCCGAACCUGUUGUCUGAATT against Ttc8,-0.422
4,GCGCAGAGAUUACCUUAAGTT against Gtf3a,-0.543
5,GCAACAUAUGUUCAAGAUCTT against Ccdc163,0.53
6,GGAAUUGUCAGGUCUUGAATT against Tmem174,-0.311
7,GGCAGUUUCUGUGCUAUACTT against Olfr984,-2.49 (active)
8,GCACAGCUAAACUUAACUATT against Taz,0.711
9,GGCAUCCACCCUAAGGUCATT against Keap1,1.03
10,GGAGCCUGUCUUUUAUUGATT against Olfr938,0.0765
11,GCCACAAGAUACCAUCAGATT against Bex1,-1.66
12,GGAGAAACUGGACAACCUGTT against Eno2,4.12 (active)
13,CCCUCCACAGAUGAACACCTT against Lgals4,-2.02 (active)
14,GCUAAGUUAAGCUUAAUACTT against Rbl1,3.33 (active)
15,GGAAAUAAUGACCAAGUACTT against Grk5,-1.32
16,GCCAAGCUCGCCAAGAUUATT against P4ha2,0.273
17,GCUAGACCCAUAAUAAAACTT against Synpo2l,-0.851
18,GCUAAUAUGCCACUGCCCGTT against Pls3,1.55
19,GGUAGUCAAGUCGAAAGUATT against Ccdc18,-2.19 (active)
20,GGAAUUCCCAUUGGAAGAATT against Vmn1r232,0.0956
21,GGAUAGGAAGAAAAUGAAGTT against Slfn2,-2.83 (active)
22,GGUCGUCUUUUAAGAGUUUTT against Ccdc71l,3.03 (active)
23,GGUCCAUGCUCUCAUGAGUTT against Batf2,-1.34

row,Sequence,z-score
1,GAGAUAAGAUGGGAAAAAATT against Ssbp2,-0.338
2,GGGUGAUCGCACGAUUGAGTT against Casq2,0.364
3,GGGUCAUUUCCUAUGCAGGTT against Olfr866,-1.24
4,GGUCUUUGAUCUACGAAUGTT against Rhobtb2,0.825
5,AUUGGACUUCUACAUGGCUTT against Olfr207,1.43
6,GGCUCUGGCAGAAAUGGAUTT against Pex26,-0.0204
7,CCUUCUAGUACAAAAGUUGTT against Jmjd1c,1.32
8,UUUACCUUGUCACCGUCUUTT against Olfr1029,1.03
9,GGUUAUGUGUUCCAUAGAUTT against Pcdhb13,0.248
10,GCCUGGUACAGAACCAGUATT against Ntsr2,0.547
11,GGCUUUCAGUUAUUUGACATT against Zfp709,-0.636
12,GCAGACAUUGCACAAACCCTT against Ankrd10,0.355
13,GGCCACUGACCAUGAAGAATT against Gata2,-0.289
14,GGAGCCUCAGGUCCAAAUGTT against Fancd2os,1.89
15,GGACUGGAAAAUAUCAAACTT against Spata5,2.04 (active)
16,CCAAGAAAUUGCACUGGGATT against A130050O07Rik,0.781
17,GGGCAAGAACUACAUCUGCTT against Wdr18,-0.288
18,CCGACAUUCAACAAGAUUUTT against Mta1,-0.092
19,GGGCAAAUUAUGCUGUCAUTT against Tomm20,-1.7
20,GGUGGAUUUUAAGUUUCCUTT against Aurkc,3.43 (active)
21,GGGAAGAAGCUAAAGAAGATT against Wipf1,1.44
22,GAGUAUCAUUUCCUGUUUUTT against Olfr389,-0.395
23,GGAAGUCUAGGUAAAAAAGTT against Samsn1,-0.994

row,Sequence,z-score
1,GGAGCUUCAUCUUUCAAGATT against Uqcrc2,-0.0657
2,GGACAAAUGGGUAUUAUCUTT against Phxr4,-1.01
3,GCCUCAUUAUAAAUCACACTT against Bclaf3,0.752
4,GCUAAGUUCCAAGGCGACCTT against Serpinh1,2.77 (active)
5,GGAACUAUAUACGAUGAUGTT against Usp8,-0.316
6,CGAUGAUGAACGAUGGACATT against Mmp3,2.47 (active)
7,GCAGCUUUUUGAGGUGUUATT against Slc9a7,3.07 (active)
8,GCCUGAAGAGAGUCUUAUCTT against Bnip5,1.09
9,CCUAAGCCCUCUAAGGCAATT against Pik3r2,-0.753
10,CCUAUUGAAAAGCCAAACUTT against Lypd11,-0.651
11,GGGAUUGAGAUCCUCAUACTT against Olfr1179,0.125
12,CCUAGUCAUAUUCUACAGUTT against Iqca1l,0.77
13,GGUAUUCUGGCAAGACCACTT against Aatf,1.31
14,GCGAAAACUUCGGAUCUAUTT against Smarcd2,1.29
15,GCCAAAAAGUGUGUGUUGGTT against Olfr731,0.0799
16,GCUUGGGUAAUAGAAAUCATT against Btnl1,0.6
17,CCUUCAGACUGUCAACAAUTT against Chrm2,-0.386
18,GGGAACAGAAGUUGUGAGATT against Gulp1,1.5
19,GGAGUUCAUUGAUCAUUCUTT against Ndufb5,2.21 (active)
20,GGUGCCCAUAAUAGCCAUCTT against Polr2c,-1.02
21,GGUGGAAAGAGAGAGCUACTT against Slc12a7,0.458
22,GGCCAUCACUAAAUAAUGGTT against Ctdspl2,-0.123

# Reference: PubChem BioAssay AID1508600 (Functional Genomics Laboratory (NCATS/FGL), 2020)
